Screening data as filed in PubChem BioAssay.
ClpP mod – qHTS Assay for Activators of ClpP; purified B. subtilis ClpP, FRET peptide cleavage, 20 min; Potency, µM (series often up to 57.5 µM), for the others: at the top dose activity change, negative = active; 1.9% of 340,000 active; ATP-dependent Clp protease proteolytic subunit (Bacillus subtilis (strain 168)), P80244; active means well fitted falling curve with a large enough effect; inconclusive means small, poorly fitted or top-dose-only effect; inactive means no such curve, though single readings can be large or run the other way; further: potency means the concentration at half of the fitted maximal effect; the source files actives as falling curves though it sought activators and does not explain the sign; nearly all actives have a fitted effect of over 65% in size
Target sequence (P80244 whole entry, looked up): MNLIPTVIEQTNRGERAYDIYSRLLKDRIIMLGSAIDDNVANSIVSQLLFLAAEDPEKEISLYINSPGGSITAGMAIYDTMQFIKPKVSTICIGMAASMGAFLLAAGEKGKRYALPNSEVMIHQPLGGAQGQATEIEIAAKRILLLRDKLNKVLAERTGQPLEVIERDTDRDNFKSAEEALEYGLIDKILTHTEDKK
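Purified B. subtilis ClpP, 10 microg/mL final in Tris/HCl pH8 with KCl, BSA, glycerol and Tween-20, cleaved an Abz/nitrotyrosine-quenched decapeptide. Fluorescence (ex 320, em 430) was read at 0 and 20 min at room temperature. Delta was normalized to 5.8 microM ADEP and DMSO/no-enzyme controls.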
uPA generation – inhibitors of cell surface uPA generation | 0.31% of 330,000 active | Potency, µM (titrated, usually from 38.3 µM), inactives show at the top dose activity change, negative = inhibition, actives largely listed as inhibitors | cell surface uPA generation assay, qHTS | AID 540303; active means well fitted inhibition curve with a large enough effect; inconclusive means small, poorly fitted or top-dose-only effect; inactive means no such curve, though single readings can be large or run the other way; tested in mouse RAW 264.7 cells; further: potency means the concentration at half of the fitted maximal effect; on the % scale 0 is the no-effect control and ±100 the full control effect; nearly all actives have a fitted effect of over 55% in size
Sfp inh – Sfp phosphopantetheinyl transferase inhibition. 3.5% of 310,000 active. Potency, µM, without a hit: largest response in the series, negative = inhibition, actives largely listed as inhibitors. AID 1490. Q9F4F7. Biochemical Sfp PPTase activity, qHTS;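 further: the enzyme is Sfp with the accession as filed and its product quenches rhodamine fluorescence; potency means the concentration at half of the fitted maximal effect; 0% = enzyme reaction without inhibitor and -100% = no enzyme wells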
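Sfp 15 nM + cpd, 15 min RT; start w/ rhodamine-CoA 5 uM, BHQ-2-YbbR 12.5 uM (final); 50 mM Hepes pH 7.6, 10 mM MgCl2, 0.01% NP-40, 0.01% BSA; read 525/598 nm at 0 and 30 min.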
TCR act – T cell receptor activation; primary human leukocytes, anti-CD3, IL-2 HTRF, 48 h; Potency, µM (highest dose often 9.22 µM), without a hit: at the top dose activation of IL-2 secretion, actives largely listed as activators; 330,000 tested, under 10 active; further: % of control where 0% means no effect
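Human primary leukocytes + a-CD3 beads + cpd, 48 hr; IL-2 in supernatant by HTRF (ex 320nm / em 665nm). No co-stimulatory signal supplied.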
An asterisk follows results filed as active; [ ] = dose if it differs, or a comment. Only some compounds are listed: those with a hit (about 4.2% of all), similar ones and a draw of the others. Unless noted, the call rests on the fitted dose curve; in most records, active means well fitted curve in the direction sought with a large enough effect; inconclusive means small, poorly fitted or top-dose-only effect, or another doubt; inactive means no such curve, though single readings can be large; an effect the other way counts as inactive or inconclusive.

COC(=O)c1ccccc1NC(=O)NC1CCN(Cc2ccccc2)CC1 was read as ClpP mod 28µM*, Sfp inh 13% and TCR act 5%.
For CN(C)c1ccc(C(=C2C=CC(=[N+](C)C)C=C2)c2ccccc2)cc1 the results were Sfp inh 50µM*.
For Cc1cccc(N2CSC3=C(C#N)C(c4ccc(C)o4)CC(=O)N3C2)c1 (centres undefined) the results were Sfp inh 2.8µM*.
Screening O=C(Nc1ccccc1Cl)N1CCN(c2ccccn2)CC1 returned ClpP mod 22µM*, Sfp inh 20% and TCR act 1%[46.1 µM].
COc1cc(OC)cc(C(=O)N2CC(=O)Nc3ccc(Cl)cc3C2c2ccccc2)c1 (centres undefined) was read as ClpP mod 0%.
N#Cc1c(-c2ccccc2)cc(-c2ccccc2)nc1SCC(O)CS(=O)(=O)Cc1ccc(Cl)cc1 (centres undefined) was read as ClpP mod 10µM*.
For COC(=O)c1ccc2c(=O)n(CCCCCC(=O)NCc3ccccc3)c(=O)[nH]c2c1 the results were ClpP mod inconclusive, uPA generation -5%, Sfp inh -15% and TCR act -6%.
O=C(O)c1cccc2c(/C=N/Nc3ccccn3)c[nH]c12 was read as ClpP mod -1%, uPA generation -1%, Sfp inh 50µM* and TCR act -10%.
`COc1ccc(C(CNC(=O)COc2ccc(Cl)c(C)c2)N2CCCCC2)cc1` (centres undefined) gave ClpP mod 1%, uPA generation -6%, Sfp inh 1% and TCR act 7%.
For COc1ccc(-c2onc3ccc(C(=O)/C=C/N(C)C)cc23)cc1 the results were uPA generation -1%, Sfp inh 5% and TCR act -11%.
Screening OCC1(CO)COC(C(Cl)(Cl)Cl)OC1 returned Sfp inh 26%.
`CCC1(C)Cc2ccccc2-c2nc3n(c(=O)c21)CC(C(=O)O)S3` (centres undefined) gave ClpP mod 25µM*, uPA generation -4%, Sfp inh 16% and TCR act 6%.
For COc1ccc(-c2noc3c2-c2nc(-c4cccc(C)c4)sc2CC3)cc1 the results were ClpP mod inconclusive, uPA generation 1%, Sfp inh -13% and TCR act 1%.
O=c1c2c(nc3cc(-c4cccc(Cl)c4)[nH]n13)CCC2 was read as ClpP mod 28µM*, Sfp inh 11% and TCR act -1%.
For COc1ccc(OCc2ccc(-c3nc(C#N)c(N4CCN(c5cccc(Cl)c5)CC4)o3)o2)cc1 the results were ClpP mod 3.5µM*.
`Cc1cccc(NC(=O)c2nc[nH]c2C(=O)N2CCc3ccccc3C2)c1` gave ClpP mod 0%, uPA generation -33% and TCR act -1%.
COc1ccc2[nH]c(=O)c(CN(CCO)C(=O)c3cccs3)cc2c1 was read as ClpP mod -29%, Sfp inh 1% and TCR act -3%.
For CCC(C)NC(=O)c1c(N)n(/N=C/c2cccnc2)c2nc3ccccc3nc12 (centres undefined) the results were ClpP mod 25µM*, uPA generation 3%, Sfp inh inconclusive and TCR act 1%.
`Cc1nc2sc(C(c3ccccc3)N3CC(C)OC(C)C3)c(O)n2n1` (centres undefined) gave ClpP mod 0%, uPA generation -1%, Sfp inh 28% and TCR act -1%.
Screening CCOc1cc(/C=C2/C(=O)N(c3ccccc3)N=C2C)ccc1OC(=O)c1ccco1 returned ClpP mod -2%, uPA generation 1%, Sfp inh inconclusive and TCR act 4%.
`CN1[C@@H]2CCC[C@H]1CC(NC(=O)c1nn(C)c3ccccc13)C2` (some centres undefined) gave ClpP mod 4%, uPA generation -7% and TCR act -6%.
Screening N#C/C(=N\Nc1ccccc1)C(N)=S returned uPA generation 1%, Sfp inh 18µM* and TCR act -2%.
`Cc1ccc(N=C2NC(=O)/C(=C/c3cccn3C)S2)cc1` gave ClpP mod 0%, uPA generation 2.8µM*, Sfp inh 7% and TCR act -5%.
`O=C(OCC(=O)N1CCCc2ccccc21)c1ccccc1NCCO` gave ClpP mod 32µM*, uPA generation 2% and TCR act -7%.
COC(=O)c1ccccc1CSc1nsc(C)c1C#N was read as ClpP mod -1%, uPA generation -6%, Sfp inh 50µM* and TCR act -18%.
CC(OC(=O)Cc1ccsc1)C(=O)Nc1ccc(C(N)=O)cc1 (centres undefined) was read as ClpP mod -2%, uPA generation 2% and TCR act -1%.
For COC(=O)c1ccccc1NC(=O)CSc1nc(-c2ccccc2)cc(C(F)(F)F)n1 the results were ClpP mod -18%.
`CC1CCN(C(=O)CSc2nc(C3CC3)nc3ccccc23)CC1` gave uPA generation -7%, Sfp inh 3% and TCR act -5%.
`COc1ccco1` gave Sfp inh 6%.
CC(C)N1CCc2[nH]c(=S)[nH]c(=O)c2C1 was read as ClpP mod -27%, uPA generation 1%, Sfp inh 45µM* and TCR act -2%[46.1 µM].
`Fc1ccc(N=c2ssnc2Cl)c(F)c1` gave uPA generation -3%, Sfp inh 14µM* and TCR act 5%.
Screening Cc1ccc(OCc2nc(C#N)c(N3CCN(Cc4ccccc4)CC3)o2)cc1 returned ClpP mod -2%, uPA generation 5%, Sfp inh 2% and TCR act 2%.
Screening CC(C)Oc1ccc(C(=O)NCCCNC(=O)c2ccccn2)cc1 returned uPA generation 1%, Sfp inh 8% and TCR act -1%.
For CCN(CC)C(=S)NC(=O)c1cccnc1 the results were uPA generation 0%, Sfp inh 50µM* and TCR act -1%.
